Assay outcomes from PubChem.
TEAD-YAP block = TEAD-YAP interaction inhibition. HEK-TIYL cells, TEAD-Gal4/YAP UAS-luciferase luminescence. inhibition, % at 9.12 µM. 640,000 tested, 1.4% active. AID 1259422; in the data active = inhibition above about 32%;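 also: 0% = median of test compound wells and 100% = reference inhibitor wells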
MITF inh = blocks human microphthalmia-associated transcription factor; O75030; AlphaScreen MITF homodimerization, bead proximity signal; inhibition, % at 2.6 µM; 650,000 tested, 0.91% active; AID 1259374; in the data active = inhibition above about 50%;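 also: 0% = vehicle wells with protein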
GPR151 ag = activators of human GPR151; PathHunter beta-arrestin GPR151 cells, luminescence; Q8TDV0; AID 1508602; activation, % at 11.2 µM; 650,000 tested, 1% active; in the data active = activation above about 4.9%;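 also: 0% = median of compound wells and 100% = cells with positive control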
FBW7 activator = human FBW7 E3 ligase activation, primary screen; Q969H0; AlphaScreen FBW7–phospho-cyclin E peptide binding, activator screen; normalized activity (activation), % at 26.1 µM; 650,000 tested, 0.13% active; AID 1259310; in the data active = normalized activity above about 1.9%;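 also: purified mutant Fbw7 with reduced substrate affinity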
Target sequence (Q969H0 whole entry, looked up): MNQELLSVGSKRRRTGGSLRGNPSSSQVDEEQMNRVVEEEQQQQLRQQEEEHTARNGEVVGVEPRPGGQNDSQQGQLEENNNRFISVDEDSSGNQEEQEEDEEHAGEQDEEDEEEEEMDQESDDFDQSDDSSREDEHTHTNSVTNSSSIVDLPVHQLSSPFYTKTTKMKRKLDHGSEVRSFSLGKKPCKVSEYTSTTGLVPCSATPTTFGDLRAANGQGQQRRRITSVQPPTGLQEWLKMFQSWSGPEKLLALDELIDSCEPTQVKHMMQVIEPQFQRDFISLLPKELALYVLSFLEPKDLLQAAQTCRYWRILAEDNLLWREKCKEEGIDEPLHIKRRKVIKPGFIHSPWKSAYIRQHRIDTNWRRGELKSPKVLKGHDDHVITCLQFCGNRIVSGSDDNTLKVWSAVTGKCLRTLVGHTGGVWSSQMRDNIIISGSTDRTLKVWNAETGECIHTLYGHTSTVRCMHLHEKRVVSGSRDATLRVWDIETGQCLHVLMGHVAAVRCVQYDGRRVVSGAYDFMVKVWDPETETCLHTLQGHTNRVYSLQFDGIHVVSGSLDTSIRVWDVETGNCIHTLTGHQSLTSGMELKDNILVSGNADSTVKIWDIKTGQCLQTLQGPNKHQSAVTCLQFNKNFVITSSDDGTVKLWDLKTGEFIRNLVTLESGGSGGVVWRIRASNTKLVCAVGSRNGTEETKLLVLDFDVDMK
Active calls of the source: *. Sampled rows, rich in hits. Any-hit rate of the full collection: about 3.4%.

SMILES	TEAD-YAP block	MITF inh	GPR151 ag	FBW7 activator
COc1ccccc1CCC(=O)Nc1ccc2c(c1)CN(Cc1cccnc1)CC2	-6	7	0	0
CC(=O)C1=C(c2ccc([N+](=O)[O-])cc2)N(C(C)=O)n2cnnc2S1	32*	-6	1	0
O=C(N/N=C/c1ccc(O)cc1O)c1ccc(CN2C(=O)c3cccc4cccc2c34)cc1	33*	21	3	-1
CCOc1ccc(-c2ncccc2O)cc1	-37	18	0	0
COc1ccc(C2Nc3ccccc3C(=O)N2c2ccc3ccccc3c2)cc1 (stereo not given)	64*	-5	-6	0
O=C(C1CCN(Cc2ccccc2O)CC1)N1CCCCC1	0	52*	-1	0
NC(=O)c1cc2cc([N+](=O)[O-])ccc2oc1=Nc1ccccc1	3	-1	1	0
CCOc1ccc(NC(=O)C(=O)NCN(C(=O)CCl)c2ccccc2)cc1	47*	18	-1	0
Cc1cc(OCC(=O)Nc2ccc3oc(-c4ccccc4Br)nc3c2)cc(C)c1Cl	3	25	3	2.0*
CC(=O)N(/C=C1\Sc2ccccc2C1=O)c1ccc(C)cc1	70*	14	-3	0
CCOc1ccc(NC2=C(N3CCOCC3)C(=O)c3ccccc3C2=O)cc1	-25	54*	1	0
COCCN=c1scc(-c2cccc3ccccc23)n1/N=C/c1ccc[nH]1	43*	10	2	0
CCCCOCC(O)CN1CCN(CCN2C(=O)c3cccc4cccc(c34)C2=O)CC1 (stereo not given)	-8	-1	-1	0
Cc1cc(Nc2ccc(N3CCOCC3)cc2)nc(Nc2ncccn2)n1	7	7	0	0
COc1ccccc1C(=O)NC(=S)Nc1ccccc1	36*	4	-1	0
Cc1c(C(=O)Nc2ccc3oc(-c4ccncc4)nc3c2)cccc1[N+](=O)[O-]	1	11	-2	0
CCOC(=O)CNC(=O)CSc1nc2sc3c(c2c(=O)[nH]1)CCC(C)C3 (stereo not given)	89*	-1	-2	0
CC1=NN(c2ccc([N+](=O)[O-])cc2)C(=O)/C1=C\c1ccc(C)o1	2	81*	3	0
O=S(=O)(c1cccc(S(=O)(=O)N2CCc3ccccc32)c1)N1CCCC1	43*	28	-1	0
CC(C)n1cnc2c(NCc3ccccc3)nc(-c3ccc(C(N)=O)cc3)nc21	9	-6	1	0
NC1=NC(=O)C(CC(=O)Nc2ccc(NC(=O)CC3SC(N)=NC3=O)cc2)S1 (stereo not given)	4	55*	0	0
COc1ccc(S(=O)(=O)Oc2ccc(C=O)cc2OC)cc1	47*	7	-1	0
CC(=O)NCCNC(=O)c1ccc2c(=O)n(Cc3ccc(Cl)cc3)c(=S)[nH]c2c1	-9	10	-1	0
CCCCCC(C)N1CC(O)=C(c2nc3ccccc3[nH]2)C1=N (stereo not given)	14	10	1	0
CC(=O)c1c(C)n(CC(=O)N2CCc3ccccc3C2)c2ccccc12	-10	11	0	1
SMILES	TEAD-YAP block	MITF inh	GPR151 ag	FBW7 activator
COC(=O)C1CCN(Cc2ccc3c(c2)CN(C(=O)Cc2cccc(F)c2)CCO3)CC1	6	18	-1	2.1*
COc1ccc(C(=O)Nn2c(SCC(=O)c3ccccc3)nc3ccccc3c2=O)cc1	70*	-12	0	0
Cc1cc(C)c2c(N)c(C(=O)Nc3ccc(I)cc3C)sc2n1	6	-3	1	0
c1ccc2c(c1)OCC(CN1CCC(c3nc4ccccc4[nH]3)CC1)O2 (stereo not given)	13	5	-1	0
S=C(Nc1ccc2c(c1)OCO2)Nc1ccc2c(c1)OCO2	-18	2	-1	0
Cc1cnc(Nc2ccncc2)nc1Nc1ccc(N2CCOCC2)cc1	40*	-4	-1	0
CCCNc1nc(-c2ccc(OC)cc2)nc2c1ncn2-c1ccccc1	-3	9	0	0
Cc1ccc(-n2c(/C=C/c3cccc4ccccc34)nc3ccccc3c2=O)cc1C	-1	-19	0	0
Cc1nc2ccccn2c1C(=O)NCCc1ccccc1	14	-2	-1	0
CCC(=O)Nc1sc2c(c1-c1nc3ccccc3s1)CCN(CC)C2	54*	6	2	0
O=C1C2C(c3ccccc3)OC3(C(=O)c4ccccc4C3=O)C2C(=O)N1c1ccccc1 (stereo not given)	-1	-5	0	0
Cc1ccc(C(=O)NC2=NCCS2)cc1	-67	2	-2	0
COc1cc(NS(=O)(=O)c2ccccc2)c(OC)cc1Cl	3	-4	1	0
c1ccc(CNc2ccnc(Nc3ccc(N4CCOCC4)cc3)c2)cc1	34*	9	1	-1
COc1ccccc1N1CCN(c2ncnc3sc(C(=O)N4CCCc5ccccc54)c(C)c23)CC1	2	9	0	0
c1cc(-c2ocnc2-c2ccc3cn[nH]c3c2)cc(Nc2ccc(N3CCOCC3)cc2)n1	58*	-4	1	0
O=C(Nc1nc2c(s1)CCCC2)c1ccccc1Cl	45*	-6	-8	0
CCc1ccccc1NC(=O)c1cc(S(=O)(=O)NC2CCCCCC2)ccc1F	16	4	1	0
COc1ccccc1-n1c(SCC(=O)NCc2cccs2)nnc1-c1cccnc1	4	-1	-1	3.3*
COc1ccc(C2=NN(C(=O)c3ccccc3)C(c3cccc([N+](=O)[O-])c3)C2)cc1 (stereo not given)	-7	1	-1	0
COc1cc(/C=C2\C(=O)ON=C2C)ccc1OCCc1ccccc1	38*	43	-6	0
Cc1cc(C)cc(Oc2nc3c(C)cccn3c(=O)c2/C=C(\C#N)C(=O)N2CCOCC2)c1	37*	8	4	0
CCc1nnc(NC(=O)Nc2ccc3c(c2)N(Cc2ccc(C)cc2)C(=O)CS3)s1	-7	-3	0	0
COc1ccccc1C(NC(=O)C1CCN(C(=O)c2ccoc2)CC1)c1ccccn1 (stereo not given)	-1	14	0	0
COc1ccccc1-c1c2cc(O)c(=O)cc-2oc2cc(O)c(O)cc12	8	104*	-1	0
SMILES	TEAD-YAP block	MITF inh	GPR151 ag	FBW7 activator
CC12CN(C=O)CC(C)(CN(Cc3ccccc3)C1)C2O (stereo not given)	2	5	-1	0
CCOC(=O)COc1ccc(C2NC(=S)NC(C)=C2C(=O)OCC)cc1OC (stereo not given)	0	-8	1	0
O=C1CCC(CCNCc2ccc(F)cc2)N1CC1CCCO1 (stereo not given)	-4	-3	-1	0
COc1ccc2cc3cc(C(=O)NC4CCN(Cc5ccccc5)CC4)oc3nc2c1	90*	-3	-1	0
O=S(=O)(/C=C/c1ccccc1)NCc1nc(N2CCCC2)c2cc(Cl)ccc2n1	-4	2	1	0
O=C(CSc1cc(N2CCCC2)ncn1)Nc1ccccc1F	-15	0	1	0
C=CCC(=O)N1CCC(C(Cc2ccccc2F)N(C)Cc2cn(C)nc2C)CC1 (stereo not given)	-9	-8	0	0
COc1ccc2c(c1)C(C)(C)C(C)=[N+]2C	8	16	1	1
Cc1ccc(S(=O)(=O)N/N=C/c2cc([N+](=O)[O-])ccc2O)cc1[N+](=O)[O-]	0	8	1	0
NNC(=O)/C(=C/c1ccc([N+](=O)[O-])cc1)NC(=O)c1ccco1	50*	-1	0	0
COc1cc(/C=C2\C(=O)ON=C2C)ccc1O	-1	60*	-1	0
COc1ccc2c(c1)CC(C(=O)Nc1ccc(-c3cn[nH]c3)cc1OCCN)CO2 (stereo not given)	38*	27	0	0
Cc1nc2ccccn2c1-c1nnco1	-2	-14	1	0
